# Test results taken from the supplement of paper PMC4466140.
# B1: unnamed (peptide)
# chain: VPPVPLPFGIPPFPM
# Molecular target: AgAbp1
# Test: SPOT peptide array binding signal intensity (averaged, normalized) (arbitrary units (background-subtracted, floor 0; scale differs between SH3 domains)); higher = stronger binding of the SH3 domain to the peptide
# In short: (§1)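 E. coli BL21(DE3) was used to express GST-fused SH3 domains from four yeast species, which were then purified on glutathione Sepharose. These were incubated at 10 μg/ml in TBS-based blocking buffer overnight at 4°C on cellulose membranes carrying synthetic 15-mer peptides, in which cysteines were replaced by serines. Binding signal is the replicate average of normalized, background-subtracted spot intensity, in arbitrary units that differ between domains.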
row,Binder,SPOT peptide array binding signal intensity
1,B1,3

# Molecular target: AgBbc1
# Test: as above
# In short: as §1
row,Binder,SPOT peptide array binding signal intensity
1,B1,≤ 0

# Molecular target: AgBem1-D1
# Test: as above
# In short: as §1
row,Binder,SPOT peptide array binding signal intensity
1,B1,288

# Molecular target: AgBzz1-D1
# Test: as above
# In short: as §1
row,Binder,SPOT peptide array binding signal intensity
1,B1,6

# Molecular target: AgBzz1-D2
# Test: as above
# In short: as §1
row,Binder,SPOT peptide array binding signal intensity
1,B1,10

# Molecular target: AgCyk3
# Test: as above
# In short: as §1
row,Binder,SPOT peptide array binding signal intensity
1,B1,≤ 0

# Molecular target: AgFus1
# Test: as above
# In short: as §1
row,Binder,SPOT peptide array binding signal intensity
1,B1,≤ 0

# Molecular target: AgHof1
# Test: as above
# In short: as §1
row,Binder,SPOT peptide array binding signal intensity
1,B1,338

# Molecular target: AgHse1
# Test: as above
# In short: as §1
row,Binder,SPOT peptide array binding signal intensity
1,B1,51

# Molecular target: AgLsb1
# Test: as above
# In short: as §1
row,Binder,SPOT peptide array binding signal intensity
1,B1,2

# Molecular target: AgLsb4
# Test: as above
# In short: as §1
row,Binder,SPOT peptide array binding signal intensity
1,B1,≤ 0

# Molecular target: AgMyo5
# Test: as above
# In short: as §1
row,Binder,SPOT peptide array binding signal intensity
1,B1,720

# Molecular target: AgNbp2
# Test: as above
# In short: as §1
row,Binder,SPOT peptide array binding signal intensity
1,B1,5

# Molecular target: AgRvs167
# Test: as above
# In short: as §1
row,Binder,SPOT peptide array binding signal intensity
1,B1,≤ 0

# Molecular target: AgSho1
# Test: as above
# In short: as §1
row,Binder,SPOT peptide array binding signal intensity
1,B1,4

# Molecular target: AgSla1-D1-D2
# Test: as above
# In short: as §1
row,Binder,SPOT peptide array binding signal intensity
1,B1,4

# Molecular target: AgSla1-D3
# Test: as above
# In short: as §1
row,Binder,SPOT peptide array binding signal intensity
1,B1,5.75

# Molecular target: CaAbp1-D1
# Test: as above
# In short: as §1
row,Binder,SPOT peptide array binding signal intensity
1,B1,8

# Molecular target: CaAbp1-D2
# Test: as above
# In short: as §1
row,Binder,SPOT peptide array binding signal intensity
1,B1,11

# Molecular target: CaBbc1
# Test: as above
# In short: as §1
row,Binder,SPOT peptide array binding signal intensity
1,B1,2.5

# Molecular target: CaBem1-D1
# Test: as above
# In short: as §1
row,Binder,SPOT peptide array binding signal intensity
1,B1,20

# Molecular target: CaBzz1-D1
# Test: as above
# In short: as §1
row,Binder,SPOT peptide array binding signal intensity
1,B1,32

# Molecular target: CaBzz1-D2
# Test: as above
# In short: as §1
row,Binder,SPOT peptide array binding signal intensity
1,B1,≤ 0

# Molecular target: CaCyk3
# Test: as above
# In short: as §1
row,Binder,SPOT peptide array binding signal intensity
1,B1,3

# Molecular target: CaFus1
# Test: as above
# In short: as §1
row,Binder,SPOT peptide array binding signal intensity
1,B1,102

# Molecular target: CaHof1
# Test: as above
# In short: as §1
row,Binder,SPOT peptide array binding signal intensity
1,B1,≤ 0

# Molecular target: CaHse1
# Test: as above
# In short: as §1
row,Binder,SPOT peptide array binding signal intensity
1,B1,2.5

# Molecular target: CaLsb1
# Test: as above
# In short: as §1
row,Binder,SPOT peptide array binding signal intensity
1,B1,0.25

# Molecular target: CaLsb4
# Test: as above
# In short: as §1
row,Binder,SPOT peptide array binding signal intensity
1,B1,27.5

# Molecular target: CaMyo5
# Test: as above
# In short: as §1
row,Binder,SPOT peptide array binding signal intensity
1,B1,296

# Molecular target: CaNbp2
# Test: as above
# In short: as §1
row,Binder,SPOT peptide array binding signal intensity
1,B1,88.5

# Molecular target: CaRvs167
# Test: as above
# In short: as §1
row,Binder,SPOT peptide array binding signal intensity
1,B1,1.33

# Molecular target: CaRvs167-3
# Test: as above
# In short: as §1
row,Binder,SPOT peptide array binding signal intensity
1,B1,2.5

# Molecular target: CaSho1
# Test: as above
# In short: as §1
row,Binder,SPOT peptide array binding signal intensity
1,B1,25

# Molecular target: CaSla1-D1-D2
# Test: as above
# In short: as §1
row,Binder,SPOT peptide array binding signal intensity
1,B1,34

# Molecular target: CaSla1-D3
# Test: as above
# In short: as §1
row,Binder,SPOT peptide array binding signal intensity
1,B1,25.8

# Molecular target: ScAbp1
# Test: as above
# In short: as §1
row,Binder,SPOT peptide array binding signal intensity
1,B1,≤ 0

# Molecular target: ScBbc1
# Test: as above
# In short: as §1
row,Binder,SPOT peptide array binding signal intensity
1,B1,≤ 0

# Molecular target: ScBem1-D1
# Test: as above
# In short: as §1
row,Binder,SPOT peptide array binding signal intensity
1,B1,1

# Molecular target: ScBzz1-D1
# Test: as above
# In short: as §1
row,Binder,SPOT peptide array binding signal intensity
1,B1,≤ 0

# Molecular target: ScBzz1-D2
# Test: as above
# In short: as §1
row,Binder,SPOT peptide array binding signal intensity
1,B1,2.5

# Molecular target: ScCyk3
# Test: as above
# In short: as §1
row,Binder,SPOT peptide array binding signal intensity
1,B1,2.5

# Molecular target: ScFus1
# Test: as above
# In short: as §1
row,Binder,SPOT peptide array binding signal intensity
1,B1,≤ 0

# Molecular target: ScHof1
# Test: as above
# In short: as §1
row,Binder,SPOT peptide array binding signal intensity
1,B1,144

# Molecular target: ScHse1
# Test: as above
# In short: as §1
row,Binder,SPOT peptide array binding signal intensity
1,B1,47

# Molecular target: ScLsb1
# Test: as above
# In short: as §1
row,Binder,SPOT peptide array binding signal intensity
1,B1,0.75

# Molecular target: ScLsb2
# Test: as above
# In short: as §1
row,Binder,SPOT peptide array binding signal intensity
1,B1,≤ 0

# Molecular target: ScLsb3
# Test: as above
# In short: as §1
row,Binder,SPOT peptide array binding signal intensity
1,B1,6.5

# Molecular target: ScLsb4
# Test: as above
# In short: as §1
row,Binder,SPOT peptide array binding signal intensity
1,B1,≤ 0

# Molecular target: ScMyo3
# Test: as above
# In short: as §1
row,Binder,SPOT peptide array binding signal intensity
1,B1,867

# Molecular target: ScMyo5
# Test: as above
# In short: as §1
row,Binder,SPOT peptide array binding signal intensity
1,B1,308

# Molecular target: ScNbp2
# Test: as above
# In short: as §1
row,Binder,SPOT peptide array binding signal intensity
1,B1,23

# Molecular target: ScPex13
# Test: as above
# In short: as §1
row,Binder,SPOT peptide array binding signal intensity
1,B1,772

# Molecular target: ScRvs167
# Test: as above
# In short: as §1
row,Binder,SPOT peptide array binding signal intensity
1,B1,0.333

# Molecular target: ScSho1
# Test: as above
# In short: as §1
row,Binder,SPOT peptide array binding signal intensity
1,B1,41

# Molecular target: ScSla1-D1-D2
# Test: as above
# In short: as §1
row,Binder,SPOT peptide array binding signal intensity
1,B1,≤ 0

# Molecular target: ScSla1-D3
# Test: as above
# In short: as §1
row,Binder,SPOT peptide array binding signal intensity
1,B1,7.5

# Molecular target: SpAbp1-D1
# Test: as above
# In short: as §1
row,Binder,SPOT peptide array binding signal intensity
1,B1,2

# Molecular target: SpBbc1
# Test: as above
# In short: as §1
row,Binder,SPOT peptide array binding signal intensity
1,B1,1.5

# Molecular target: SpBzz1-D1
# Test: as above
# In short: as §1
row,Binder,SPOT peptide array binding signal intensity
1,B1,236

# Molecular target: SpBzz1-D2
# Test: as above
# In short: as §1
row,Binder,SPOT peptide array binding signal intensity
1,B1,1.5

# Molecular target: SpCyk3
# Test: as above
# In short: as §1
row,Binder,SPOT peptide array binding signal intensity
1,B1,1

# Molecular target: SpHof1
# Test: as above
# In short: as §1
row,Binder,SPOT peptide array binding signal intensity
1,B1,4

# Molecular target: SpHof1-2
# Test: as above
# In short: as §1
row,Binder,SPOT peptide array binding signal intensity
1,B1,9.5

# Molecular target: SpHof1-3
# Test: as above
# In short: as §1
row,Binder,SPOT peptide array binding signal intensity
1,B1,7

# Molecular target: SpHse1
# Test: as above
# In short: as §1
row,Binder,SPOT peptide array binding signal intensity
1,B1,70.8

# Molecular target: SpLsb1
# Test: as above
# In short: as §1
row,Binder,SPOT peptide array binding signal intensity
1,B1,≤ 0

# Molecular target: SpLsb4
# Test: as above
# In short: as §1
row,Binder,SPOT peptide array binding signal intensity
1,B1,51.5

# Molecular target: SpMyo1
# Test: as above
# In short: as §1
row,Binder,SPOT peptide array binding signal intensity
1,B1,775

# Molecular target: SpNbp2
# Test: as above
# In short: as §1
row,Binder,SPOT peptide array binding signal intensity
1,B1,7

# Molecular target: SpPex13
# Test: as above
# In short: as §1
row,Binder,SPOT peptide array binding signal intensity
1,B1,9.5

# Molecular target: SpRvs167
# Test: as above
# In short: as §1
row,Binder,SPOT peptide array binding signal intensity
1,B1,24.5

# Molecular target: SpSla1-D1-D2
# Test: as above
# In short: as §1
row,Binder,SPOT peptide array binding signal intensity
1,B1,3

# Molecular target: SpSla1-D3
# Test: as above
# In short: as §1
row,Binder,SPOT peptide array binding signal intensity
1,B1,6
